Assay results reported in PubChem BioAssay AID1671190 (National Center for Advancing Translational Sciences (NCATS), 2021).
Hit rate of the full screen: of about 580,000 compounds, about 6,100 (1.1%) were called active. Inconclusive results (about 15%) are left out. Calls come from the whole dose curve; as a rule, active = well fitted inhibition curve with a large enough effect; inconclusive = small, poorly fitted or top-dose-only effect, or another doubt; inactive = no such curve, though single readings can be large or run the other way. The list comes from a sample in which actives are over-represented; it also holds similar structures and randomly drawn compounds.

Each compound was assayed against Polyunsaturated fatty acid lipoxygenase ALOX12 (Homo sapiens) (UniProt P18054) (assay: Primary qHTS assay for inhibitors of human arachidonate 12S-lipoxygenase (ALOX12): Round 2). Settings: purified 12hLO, xylenol orange hydroperoxide absorbance; series mostly up to 108 µM.
Chain of Polyunsaturated fatty acid lipoxygenase ALOX12 (Homo sapiens) (P18054 whole entry, looked up): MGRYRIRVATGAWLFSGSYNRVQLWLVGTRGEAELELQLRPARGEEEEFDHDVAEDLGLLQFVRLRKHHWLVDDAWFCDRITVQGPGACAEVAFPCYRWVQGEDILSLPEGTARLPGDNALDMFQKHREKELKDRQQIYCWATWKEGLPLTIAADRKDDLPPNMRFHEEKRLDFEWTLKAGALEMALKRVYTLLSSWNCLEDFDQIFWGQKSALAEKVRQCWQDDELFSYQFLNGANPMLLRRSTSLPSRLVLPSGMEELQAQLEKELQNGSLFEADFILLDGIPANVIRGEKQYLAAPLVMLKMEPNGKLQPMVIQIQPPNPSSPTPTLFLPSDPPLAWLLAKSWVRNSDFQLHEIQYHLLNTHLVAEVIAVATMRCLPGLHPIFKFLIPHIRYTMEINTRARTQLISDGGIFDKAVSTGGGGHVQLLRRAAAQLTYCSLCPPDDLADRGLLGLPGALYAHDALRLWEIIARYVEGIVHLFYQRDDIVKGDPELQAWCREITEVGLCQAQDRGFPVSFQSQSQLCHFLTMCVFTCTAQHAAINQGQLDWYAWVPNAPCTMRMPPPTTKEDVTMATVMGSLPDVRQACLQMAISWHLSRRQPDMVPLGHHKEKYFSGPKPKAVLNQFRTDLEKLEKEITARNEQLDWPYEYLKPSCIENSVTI
In short: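 Purified human 12hLO at 150 nM in 25 mM Hepes, 0.01% Triton X-100, pH 7.0, preincubated 15 min at room temperature with compound. Reaction started with 40 uM arachidonic acid, 30 min at room temperature. Hydroperoxide measured by Fe-xylenol orange, 573/405 nm absorbance ratio.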
Potency is the fitted concentration of half-maximal effect.

Potency, active:
O=C(/C=C/c1ccc(Cl)c([N+](=O)[O-])c1)c1cccnc1 17.8 µM
CCc1nnc(NS(=O)(=O)c2ccc(NC(=S)NC(=O)c3cccs3)cc2)s1 22.4 µM
Cc1ccc(-c2nn(-c3ccccc3)cc2/C=C2\SC(=S)N(CCCCCC(=O)O)C2=O)o1 31.6 µM
Cc1ccccc1N/N=C/c1ccc(N2CCOCC2)cc1 7.08 µM
COc1ccc(S(=O)(=O)N[C@@H]2C=C[C@@H](CC(=O)N3CCc4ccccc4C3)O[C@@H]2CO)cc1 25.1 µM
CCOc1cc(-c2ccc(O)c(OC)c2)cc(=O)c2c(C)oc(C)c12 7.08 µM
Cc1cccc(NC(=O)c2cccc(C(=O)Nc3cccc(C)c3C)n2)c1C 3.16 µM
O=C(OCc1ccc(F)cc1)c1cnc2ccccc2n1 1.26 µM
S=c1[nH]nc2c3c4c(sc3ncn12)CCCC4 0.562 µM
COc1ccc(Nc2ccccc2)cc1 35.5 µM
COC(=O)C(NC(C)=O)(Nc1nc2c(s1)CCCC2)C(F)(F)F (stereo not drawn) 17.8 µM
Cc1[nH]c2ccccc2c1C(=O)C(C)Sc1ccc2c(c1)OCCCO2 (stereo not drawn) 14.1 µM
C=CCN(C)C(=O)[C@@H](C)C1CC[C@@]2(C)Cc3sc(NS(=O)(=O)c4ccc(Cl)cc4)nc3[C@@H](C)[C@@H]2[C@H]1O (stereo partly drawn) 31.6 µM

Potency, inactive:
Clc1ccc(Cn2ncc3c(NCc4cccnc4)ncnc32)cc1
COCc1nc(CCNC(=O)CCc2ccccc2)no1
O=C(CCN1CCCCC1)Nc1ccc(F)c(F)c1
CCc1cccc2c(C(=O)CSc3nncn3C(C)C)c[nH]c12
Cc1ccc(/C=N/Nc2ccccc2C(F)(F)F)cc1
O=C(Cc1ccc(Cl)cc1)NN=C1CCC(c2ccccc2)CC1 (stereo not drawn)
CC(C)c1noc(C(C)Sc2nc(C3CC3)nc3ccccc23)n1 (stereo not drawn)
O=C(/C=C/c1cccc(F)c1)c1cc2ccccc2oc1=O
Cn1c(=O)c2c(nc(NCc3ccccc3)n2Cc2cccc(F)c2)n(C)c1=O
COc1ccc(C2C(=O)N(C3CCCCCC3)CC(=O)N2CCc2ccc(Cl)cc2)cc1OC (stereo not drawn)
Cc1cccnc1C(NC(=O)C1CCN(Cc2ccc(Cl)c(Cl)c2)CC1)c1ccc(Cl)cc1 (stereo not drawn)
C[C@H](NC(=O)Cc1n[nH]c(=O)c2ccccc12)C(=O)N1CCN(c2ccccc2)CC1
Cc1nc(-c2cccnc2)sc1CCNS(=O)(=O)c1cccs1
O=C(NC1CCN(Cc2ccccc2)C1)c1cc2ccccc2oc1=O (stereo not drawn)
COc1ccc(CCN2C(=O)c3[nH]nc(-c4ccccc4O)c3C2c2ccc(C)cc2)cc1OC (stereo not drawn)
CCc1cccc(C)c1NC(=O)Cn1ccn(-c2ccccc2)c(=O)c1=O
Cc1ccc(-n2ccc(C=O)c2)c(C)c1
CCN(CC)S(=O)(=O)c1ccc(-c2csc(-c3ccc(OC)c(OC)c3)n2)cc1
Cn1cc(-c2cnc3n[nH]c(-c4ccccc4)c3n2)cn1
O=C(CCN1CCN(C/C=C/c2ccccc2)CC1)Nc1cccc(F)c1
COc1ccc(OC)c(NC(=O)c2nc3ccccc3nc2N2CCCC2)c1
CCCCC(=O)Nc1ccccc1C(C)CC (stereo not drawn)
CO[C@H]1C(=O)N(C(C)C)[C@H]1C1CCN(C(=O)Nc2ccc(C)c(C)c2)CC1
Cc1c(Cl)cccc1NC(=O)COC(=O)c1nn(C)c(=O)c2ccccc12
O=C(O)CCC(=O)C(CC(=O)O)CC(=O)O
CCOC(=O)/C=C/c1ccc(C(F)(F)F)cc1S(=O)(=O)NC(C)(C)C
Cc1nnc(SCC(=O)NNC(=O)c2ccc(Cl)cc2)n1CC1CCCO1 (stereo not drawn)
Cc1cc2ccccc2n1CC(=O)Nc1ccc(Oc2ccccc2)cc1
CCc1ccc(C(=O)Nc2ccc(Cl)cc2)cc1S(=O)(=O)N1CCOCC1
CNC(NC(=O)c1ccc(C)cc1)C(Cl)(Cl)Cl (stereo not drawn)
CC(C)c1ccc(OCC(=O)Nc2ccc(C(=O)N(C)C)cc2)cc1
N#Cc1ccccc1Sc1ccccc1C(=O)OCC(=O)NC1CCCCC1
CCc1nc2ccc(C(=O)NCc3ccc(OC)cc3)cn2c1N(CC)Cc1cccc(Br)c1
Cc1cnc(-c2ccccc2)n1CCNC(=O)CCC1CCCC1
Cc1cccc(CN2CCN(C3CN(Cc4cn(Cc5cc(C)cc(C)c5)nn4)S(=O)(=O)C3)CC2)c1 (stereo not drawn)
Cc1ccc(S(=O)(=O)NC(C)c2cccs2)cc1 (stereo not drawn)
Fc1ccccc1COc1ccc(-c2nnco2)cc1
O=C(CN(Cc1ccc(Br)cc1)S(=O)(=O)c1ccccc1)NCc1ccncc1
COc1ccc(NC(=O)C(c2ccncc2)n2c(=O)c(-c3cc4ccccc4[nH]3)nc3ccccc32)cc1 (stereo not drawn)
COc1ccc(S(=O)(=O)Nc2nc3ccccc3nc2Nc2cccc(C)c2)cc1
O=C1Cc2c(-c3ccc(Oc4ccccc4)cc3)n[nH]c2CN1CCc1ccncc1
COc1ccc(C2CC(=O)NC(SCC(=O)Nc3c(C)cccc3C)=C2C#N)cc1OC (stereo not drawn)
O=C(Nc1cccnc1)[C@@H]1C[C@@H](c2ccc(F)cc2)N([S+](=O)([O-])c2ccccc2)C1
O=C(NNC(=S)NC1CC2CCC1C2)c1ccc(Cl)cc1 (stereo not drawn)
COc1ccc(CC(=O)NC(CCSC)c2nc3ccccc3[nH]2)cc1 (stereo not drawn)
O=C(c1ccc2c(c1)N(C(=O)c1ccccc1)CC2)N1CCN(c2ccc(Cl)cc2)CC1
COc1ccc(-c2noc([C@@H](C)NCc3ccc(F)cc3)c2C(=O)O)cc1
Cc1cccc(-n2nc(-c3c(C)nc4scc(CC(=O)NCCC(C)C)n4c3=O)cc2C)c1C
O=C(O)/C=C/c1ccc(Cl)cc1Cl
Cc1cc(C)cc(S(=O)(=O)n2cc3c(=O)n(C)c(=O)n(C)c3n2)c1
COc1cccc(-c2cc(C(=O)NCCC(C)C)c3ccccc3n2)c1
Cc1ccsc1C(=O)NC1CCN(c2cnn(Cc3ccccc3)c(=O)c2)CC1
Cc1ccccc1C(=O)Nc1ccc2c(c1)nc(CCn1ccccc1=O)n2C
O=C(NNC(=O)C1(c2ccc(Br)cc2)CCCC1)c1ccccc1
O=C(NCCc1ccccn1)c1nc(Cn2cc([N+](=O)[O-])cn2)no1
